Screening data from PubChem.
TDP-43 yeast inh – inhibitors of TDP-43 toxicity in yeast; AID 652104; TDP-43 expressing yeast growth rescue, BacTiter-Glo, 24 h; hit rate 1.8% among 410,000; Potency, µM (highest dose often 46.1 µM), inactives show top-dose growth rescue (activation), usual class: activators; also: % of control where 0% means no effect; nearly all actives have a fitted effect of over 50% in size
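In this qHTS, compounds that restore growth of yeast expressing TDP-43 appear as activators. Cells (OD600=0.02, galactose medium, raffinose-pregrown) are incubated with compound 24 hr at 30 deg C and growth is quantified by BacTiter-Glo.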
Abeta yeast res – restores growth of yeast expressing A-beta42 peptide | yeast expressing A-beta42, growth rescue, OD600, 48 h; response scale: 0% DMSO, 100% iron-clioquinol control | Potency, µM (doses to about 46.1 µM), most hits filed as activators | hit rate 0.063% among 410,000; also: nearly all actives have a fitted effect of over 55% in size
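Yeast growth medium received pinned compounds, then yeast cells expressing toxic A-beta were added; plates incubated at 30 C for 48 hr. Growth read as absorbance at 600 nm, normalized to DMSO and equimolar FeCl3 plus clioquinol controls.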
aSyn rescue – rescues yeast growth from alpha-synuclein toxicity. Yeast expressing alpha-synuclein, growth rescue, BacTiter-Glo, 24 h. Potency, µM (highest dose often 46.1 µM), without a hit: top-dose growth rescue (activation), most hits filed as activators. hit rate 0.14% among 370,000; also: % of control where 0% means no effect; nearly all actives have a fitted effect of over 65% in size
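Screening used galactose-induced yeast with toxic alpha-synuclein levels, exposed to compound for 24 hr at 30 deg C. Cell growth, read with BacTiter-Glo luminescence, gave the measured signal.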
FUS yeast rescue – suppressors of FUS proteinopathy in yeast; Potency, µM (titrated, usually from 76.6 µM), usual class: activators; AID 1347120; S. cerevisiae FUS-expressing, growth rescue, OD600, 24 h; hit rate 0.24% among 390,000;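 also: plate controls were DMSO vehicle for no effect and reference control for full effect; nearly all actives have a fitted effect of over 55% in size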
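Toxicity suppression screen in FUS-yeast. Cells induced with 2% galactose, starting OD 0.005, treated 24hr at 30C with compounds at multiple final concentrations; growth by OD600.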
* marks the source's active call; other numbers are inactive results; i = inactive; ? = inconclusive; · = not tested or not shown; [ ] = dose if it differs, or a comment. Compounds with a hit are over-represented: about 2.1% of the library has one in this group of screens. Calls follow the shape of the dose curve; as a rule, active = well fitted curve in the direction sought with a large enough effect; inconclusive = small, poorly fitted or top-dose-only effect, or another doubt; inactive = no such curve, though single readings can be large; an effect the other way counts as inactive or inconclusive. Potency is read from the fitted curve at half-maximal effect.

SMILES	TDP-43 yeast inh	Abeta yeast res	aSyn rescue	FUS yeast rescue
O=[N+]([O-])c1cccc(-c2c(-c3ccccc3)ncc3cc(F)ccc23)c1	28µM*	i	-14%	i
CCN(CC)c1ccc2c(C)c(Cl)c(=O)oc2c1	-11%[9.22 µM]	i	-5%	i
CCCCn1c(SCC(=O)OCC)nc2c(sc(=S)n2-c2ccccc2OC)c1=O	13µM*	i	-15%	i
CC1(C)NC(=O)N(CCCCOc2ccc(Br)cc2Cl)C1=O	13µM*	i	19%	i
O=C(NCCOc1ccccc1Cl)c1cc(F)c(F)cc1Cl	8.9µM*	i	14%	·
O=C(CSCC(=O)N1CCCc2ccccc21)Nc1nc(-c2ccccc2)cs1	11µM*	i	-17%	?
COc1cccc(NC(=O)c2cccc(C(=O)Nc3cccc(OC)c3)n2)c1	12%	i	7%	·
COc1cccc(N/C(SC)=C(/C#N)C(=O)NCc2cccs2)c1	14µM*	i	-5%	i
COc1ccc(-n2nc(C(=O)NCC(=O)N3CCCCCC3)c3ccccc3c2=O)cc1	0%	i	3%	i
Nc1cc([N+](=O)[O-])ccc1Nc1ccccc1	14µM*	i	8%	i
COc1cccc(CNC(=O)COc2ccc(C(=O)c3ccccc3)cc2)c1	35µM*	?	-48%	i
O=c1oc(-c2cccs2)nc2sc3c(c12)CCCC3	-20%	i	-15%	i
COc1ccc(OCC(=O)O/N=C(\N)c2ccc(OC)c(OC)c2)cc1	20%	i	3%	i
C#CCOCCOCCOCCNc1nc(N2CCN(C(=O)CCCCCCCCCCNC(=O)[C@@H](CCSC)n3cc(CCO)nn3)CC2)nc(N2CCN(C(=O)CCCCCCCCCCNC(=O)[C@@H]([C@H](C)O)n3cc(C)nn3)CC2)n1	-5%	i	-7%	7.9µM*
O=[N+]([O-])c1cnc2ccccc2c1Sc1ccccc1	·	·	·	i
COc1ccc2nc(N3CCC(C)CC3)c(C#N)cc2c1	35µM*	i	-1%	i
Cc1ccc(C(=O)NC2CCc3ccccc3C2=O)cc1 (stereo unspecified)	14µM*	i	-3%	i
COc1cc2nc(C)sc2cc1SC	20µM*	i	-1%	?
O=C(c1cc2c(=O)n3ccccc3nc2s1)N1CCN(c2cccc(Cl)c2)CC1	?	i	11%	?
COc1ccc(-c2cc(-c3ccccc3)c(C#N)c(S(C)=O)n2)cc1 (stereo unspecified)	18µM*	i	6%	i
CCN(CC)CCCNC(=O)c1cn(C(C)c2ccccc2)nn1 (stereo unspecified)	·	·	·	i
COc1ccc(F)cc1-c1cc(C(=O)Nc2ccc(C)c(NS(C)(=O)=O)c2)[nH]n1	0%	i	-6%	i
C[C@H]1[C@@H](NCc2ccccc2)CC[C@@]23CCCN2C(=O)CCC[C@@H]13	·	·	·	i
CCC(CC)NC(=O)O[C@H]1CC[C@@]23CCCN2C(=O)CCC[C@H]3C1	·	·	·	i
COc1cc(CN2C(=O)C(CCc3ccccc3)ON=C2c2cnccn2)cc(OC)c1 (stereo unspecified)	35µM*	i	1%	i
SMILES	TDP-43 yeast inh	Abeta yeast res	aSyn rescue	FUS yeast rescue
CC(C)(C)C(=O)OC12CCCN(C1)/C(=C/c1ccncc1)C2 (stereo unspecified)	·	·	·	i
S=c1ncc2n[nH]nc2[nH]1	·	·	6%	·
CCOc1ccc2c(c1)-c1c(ssc1=S)C(C)(C)N2C(=O)CSC1=NCCS1	18%	i	-1%	i
C/C(=N/NC(=O)Cc1cccs1)c1cccc([N+](=O)[O-])c1	·	·	·	i
COc1ccccc1CN(C)CC(=O)c1c(C)[nH]c2ccccc12	·	·	0%	·
c1ccc2[nH]c(CNc3nc(N4CCOCC4)nc4c3ncn4-c3ccsc3)nc2c1	·	·	·	i
CCc1c(C)c(C#N)c2nc3ccccc3n2c1NC	-8%	i	-1%	i
CC(C)(C)C(=O)C(Cc1ccccc1Cl)n1cncn1 (stereo unspecified)	7.1µM*	i	30%	i
COc1ccc(CNC(=O)c2cc(C3CC3)nc3c2cnn3C(C)C)cc1OC	12%	i	-1%	i
Cc1cc(Cl)ccc1OCC(=O)N/N=C/c1ccc[nH]1	·	·	·	i
Cc1csc(N/N=C/c2c(F)cccc2Cl)n1	28µM*	i	-18%	i
Cc1ccccc1S(=O)(=O)Cc1ccc(C(=O)NCc2ccccc2Cl)o1	0%	i	·	i
CCC(C)Nc1nc(N)c([N+](=O)[O-])c(NCc2ccccc2)n1 (stereo unspecified)	18µM*	i	0%	i
COc1ccc(NC(=O)CCS(=O)(=O)c2nc(-c3cccs3)cc(C(F)(F)F)n2)cc1OC	?	i	·	i
CC(C)N(C(=O)[C@H]1C[C@H](CC(=O)NCC23CC4CC(CC(C4)C2)C3)C(=O)N2CCc3c([nH]c4ccc(Cl)cc34)[C@]12C)C(C)C	17%	i	?	i
Cc1ccc(C)c(NC(=O)CCc2nc3cccnc3n2Cc2cccs2)c1	19%	i	·	i
CCN(CC)c1ccc(-c2nn3c(-c4ccccc4Cl)nnc3s2)cc1	·	·	·	32µM*
COc1cc(/C=C/c2ccnc3ccccc23)ccc1N(C)C	·	·	-3%	·
CCCCNC(=O)C[C@@H]1C(=O)N2CCCC3=C2[C@@]1(C(=O)OC)CCCC3	·	·	·	i
COc1ccc2[nH]c3c(c2c1)CCN1C(=O)C(CC(=O)NCC24CC5CC(CC(C5)C2)C4)C[C@H](C(=O)N(C(C)C)C(C)C)[C@@]31C (stereo partly specified)	11µM*	i	-15%	?
Cc1ccc(CCNS(=O)(=O)c2ccc3c(c2)CC(C)N3C(=O)C2CCC2)cc1 (stereo unspecified)	?	i	·	i
Cc1cc(C)cc(NC(=O)O[C@@H]2CC[C@@]34CCCN3C(=O)CCC[C@H]4C2)c1	·	·	·	i
O=C(CCc1ccccc1)N[C@H]1[C@@H](OC(=O)c2cccnc2)CCC[C@]12C(=O)N(Cc1ccccc1)c1ccccc12	·	·	·	i
CCC(CC)C(=O)N1CCc2cc(OC)c(OC)cc2C1COc1ccc(C(=O)OC)cc1 (stereo unspecified)	28µM*	i	1%	?
CC(=O)N(O)c1ccc(/C=C2\C=Cc3ccccc32)cc1	·	·	-22%	·
SMILES	TDP-43 yeast inh	Abeta yeast res	aSyn rescue	FUS yeast rescue
CCOC(=O)CS(=O)(=O)c1nc(-c2ccccc2)cc(C(F)(F)F)n1	22µM*	i	-15%	i
Cc1cccc(NC(=S)NNC(=O)c2ccco2)c1	-12%	i	-30%	i
C/C(=C\C(=S)Nc1ccccc1)Nc1ccc2ccccc2c1	13µM*	i	-2%	i
Fc1ccccc1N1CCN(c2nc(-c3cccs3)nc3ccccc23)CC1	14µM*	i	4%	i
CCN(Cc1ccccc1)S(=O)(=O)c1ccc2c(c1)CC(C)N2C(=O)C1CCC1 (stereo unspecified)	?	i	·	i
COc1ccccc1-c1cc(NC(C)=O)c2ncc(-c3ccccc3)n2c1	?	i	25%	i
COC(=O)[C@]12C[C@H](CC(=O)NCc3ccc(C)o3)C(=O)N(Cc3cccc4ccccc34)C1=C[C@H](C1CCCC1)O[C@@H]2C	·	·	·	28µM*
CC(=O)C1=C(O)C(=O)N(CC(=O)O)C1c1ccccc1Cl (stereo unspecified)	15%	i	-10%	i
Cc1cc(NS(=O)(=O)c2ccc3c(c2)OCCO3)no1	25%	?	12%	i
COc1ccccc1-c1nnc(SC/C(O)=C(\C#N)c2nc3ccccc3[nH]2)n1C1CCCCC1	1%	i	2%	28µM*
CC(C)N(C(=O)[C@H]1C[C@H](CC(=O)NCc2ccco2)C(=O)N2CCc3c([nH]c4ccc(Cl)cc34)[C@]12C)C(C)C	35µM*	i	22%	?
Cc1cccc(-n2nnc(C(=O)NCc3ccc4c(c3)OCO4)c2N)c1	18µM*	i	10%	i
